Consider 62 compounds from publication PMC4336329 (PLoS ONE, 2015).

Screen size: about 310,000 compounds; about 14,000 (4.5%) showed an effect of 50% or more. Effects have a minus sign here. The entries come from a sample that favours strong results as a whole.
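Also: peak tail current of the secondary pulse compared with the same well before compound.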

human ether-à-go-go-related gene (hERG) potassium channel, sequence (Q12809 whole entry, looked up): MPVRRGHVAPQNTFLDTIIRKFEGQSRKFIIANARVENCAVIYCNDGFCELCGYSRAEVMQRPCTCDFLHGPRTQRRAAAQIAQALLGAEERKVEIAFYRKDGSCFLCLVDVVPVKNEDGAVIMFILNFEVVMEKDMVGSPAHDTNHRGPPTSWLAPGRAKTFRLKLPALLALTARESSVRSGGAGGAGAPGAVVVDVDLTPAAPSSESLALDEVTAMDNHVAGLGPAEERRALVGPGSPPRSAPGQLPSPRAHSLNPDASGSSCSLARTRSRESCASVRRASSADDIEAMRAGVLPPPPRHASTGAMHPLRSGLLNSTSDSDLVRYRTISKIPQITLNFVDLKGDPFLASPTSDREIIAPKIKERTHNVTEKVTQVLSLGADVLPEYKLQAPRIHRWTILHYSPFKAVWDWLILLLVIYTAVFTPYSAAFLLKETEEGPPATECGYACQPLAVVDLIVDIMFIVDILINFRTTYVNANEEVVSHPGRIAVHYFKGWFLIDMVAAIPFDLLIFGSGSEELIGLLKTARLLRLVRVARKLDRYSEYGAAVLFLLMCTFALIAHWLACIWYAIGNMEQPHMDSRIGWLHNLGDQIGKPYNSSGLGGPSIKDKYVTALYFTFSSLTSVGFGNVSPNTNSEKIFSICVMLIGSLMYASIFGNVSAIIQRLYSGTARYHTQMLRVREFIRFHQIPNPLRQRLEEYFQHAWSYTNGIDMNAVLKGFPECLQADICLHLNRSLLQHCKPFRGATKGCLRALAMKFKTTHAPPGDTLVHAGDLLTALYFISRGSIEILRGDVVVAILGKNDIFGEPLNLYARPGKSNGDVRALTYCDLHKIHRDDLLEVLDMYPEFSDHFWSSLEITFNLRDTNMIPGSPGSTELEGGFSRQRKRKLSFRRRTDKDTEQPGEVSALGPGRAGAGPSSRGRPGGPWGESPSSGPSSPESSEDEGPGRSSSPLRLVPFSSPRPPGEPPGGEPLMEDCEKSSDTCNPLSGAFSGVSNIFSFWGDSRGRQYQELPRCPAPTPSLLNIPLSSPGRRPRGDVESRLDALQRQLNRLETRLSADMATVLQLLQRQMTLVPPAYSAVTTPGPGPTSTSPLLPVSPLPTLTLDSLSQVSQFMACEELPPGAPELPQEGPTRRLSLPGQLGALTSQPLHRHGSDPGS

This assay has as its target human ether-à-go-go-related gene (hERG) potassium channel (human, UniProt Q12809). The assay can be described thus: primary screen, population patch clamp on CHO cells stably expressing hERG; higher = less effect of the substance.
Turning to `COC(=O)c1sccc1-c1ccc(C(N)=O)o1`, the “hERG current change (%, negative = inhibition) at 10uM” value is 7.97%.

Turning to `Cc1sc2ncn(CC(=O)NCc3ccco3)c(=O)c2c1-c1ccccc1`, the “hERG current change (%, negative = inhibition) at 10uM” value is -11.8%.

With `CC(C)[C@@H]1NC(=O)c2cc([N+](=O)[O-])cc(I)c2OCC[C@@H](C(N)=O)NC(=O)[C@H](CCC(=O)O)NC1=O`, the “hERG current change (%, negative = inhibition) at 10uM” value is 2.02%.

Regarding `CCOc1cccc(CN2CCC(n3nccc3NC(=O)c3ccc4c(c3)OCO4)CC2)c1`, the “hERG current change (%, negative = inhibition) at 10uM” value was -43.2%.

Take `S=c1nc(-c2ccccc2)n(CCN2CCOCC2)c2c1CCCC2`: the “hERG current change (%, negative = inhibition) at 10uM” value is recorded as -13.4%.

For the compound `Cc1cccc(-c2ncc(CN3CCN(CC(C)C)C(CCO)C3)cn2)c1` (centres unmarked), the “hERG current change (%, negative = inhibition) at 10uM” value was found to be -47.9%.

Regarding `COc1cc(CC(NC(C)=O)C(=O)NC2CCN(c3c(Cc4ccccc4)c(C)nc4ncnn34)CC2)cc(OC)c1` (centres unmarked), the “hERG current change (%, negative = inhibition) at 10uM” value is 12%.

For the compound `O=C(NNC(=O)c1cc(Cl)ccc1O)c1ccc(NS(=O)(=O)c2cccs2)cc1`, the “hERG current change (%, negative = inhibition) at 10uM” value is -20.7%.

As to `CCOc1cccc(OCCOCCNC(C)(C)C)c1.O=C(O)C(=O)O`, the “hERG current change (%, negative = inhibition) at 10uM” value is 3.71%.

`O=C(Cn1c(C(=O)N2CCc3ccccc3C2)cc2sccc21)c1ccccc1`: the “hERG current change (%, negative = inhibition) at 10uM” value is recorded as 4.01%.

As for `Cc1nn(C)cc1[C@@H]1C[C@H]2CN(Cc3cccc(Cl)c3)C(=O)[C@]23CCCN13`, the “hERG current change (%, negative = inhibition) at 10uM” value is -36.8%.

For `CC(C)N(CC#CC(O)(c1ccccc1)c1ccccc1)CCO`, the “hERG current change (%, negative = inhibition) at 10uM” value is reported as -28.1%.

With `Clc1ccc2c(c1)C1=C(C(c3ccncc3)O2)C(c2ccc(Br)cc2)n2ncnc2N1` (centres unmarked), the “hERG current change (%, negative = inhibition) at 10uM” value was 4.44%.

`COc1cc(C(C)=O)ccc1OCC(O)CNCC1(N2CCCCC2)CCCCC1.O=C(O)C(=O)O` (centres unmarked): the “hERG current change (%, negative = inhibition) at 10uM” value is listed as -42.1%.

Take `Cc1ccsc1C(=O)N1CCN(c2ncccn2)CC1`: the “hERG current change (%, negative = inhibition) at 10uM” value is reported as 7.76%.

On to `O=C(N/N=C/c1ccc(Cl)cc1Cl)c1cccc(F)c1`, for which the “hERG current change (%, negative = inhibition) at 10uM” value is reported as -10.5%.

As for `O=C(CN1CCN(c2ccccc2)CC1)c1c[nH]c2ccccc12`, the “hERG current change (%, negative = inhibition) at 10uM” value was -0.617%.

For `Cc1nnc(SCC(=O)NCC2CCCO2)n1-c1ccccc1` (centres unmarked), the “hERG current change (%, negative = inhibition) at 10uM” value is recorded as -4.28%.

As for `COc1cccc(CC2(CO)CCCN(CC3=Cc4cc(Cl)ccc4OC3)C2)c1` (centres unmarked), the “hERG current change (%, negative = inhibition) at 10uM” value came to -7.49%.

Regarding `O=C(COc1ccccc1)N1CCN(c2ncccn2)CC1`, the “hERG current change (%, negative = inhibition) at 10uM” value amounted to 10.5%.

For `COc1ccc(OCC(=O)Nc2ccccc2OC(F)F)cc1`, the “hERG current change (%, negative = inhibition) at 10uM” value is -22.2%.

Consider `CCCCc1cc2ccccc2c(OCCN(C)C)n1.Cl`, for which the “hERG current change (%, negative = inhibition) at 10uM” value is recorded as -61.9%.

As for `CCC(=O)Nc1ccc2c(c1)nc(CCN1CCN(c3ccccc3)CC1)n2C`, the “hERG current change (%, negative = inhibition) at 10uM” value is on record as -33.5%.

With `CC1CCCCN1CC(=O)NC(c1ccccc1)c1ccccc1.O=C(O)C(=O)O` (centres unmarked), the “hERG current change (%, negative = inhibition) at 10uM” value was -65.8%.

On to `CC(=O)c1ccc(NS(=O)(=O)c2ccc3c(c2)N(C)CCO3)cc1`, for which the “hERG current change (%, negative = inhibition) at 10uM” value was 11.6%.

For the compound `COc1cc2nc(N3CCN(C(=O)c4ccco4)CC3)nc(N)c2cc1OC.Cl`, the “hERG current change (%, negative = inhibition) at 10uM” value is given as -35.9%.

As for `COc1ccc(NC(=O)CN(C)S(=O)(=O)c2cccc3nsnc23)cc1`, the “hERG current change (%, negative = inhibition) at 10uM” value is -21.9%.

Turning to `Cc1ccc2nc(NC(=O)CSc3nc(=O)n(CCCN(C)C)c4c3CCC4)sc2c1`, the “hERG current change (%, negative = inhibition) at 10uM” value was -50.2%.

On to `O=C(CCCN1C(=O)/C(=C/c2cccs2)SC1=S)Nc1cc([N+](=O)[O-])ccc1O`, for which the “hERG current change (%, negative = inhibition) at 10uM” value was 21.1%.

For the compound `CC1CCN(c2ccc(S(=O)(=O)NC3=NCCCCC3)cc2[N+](=O)[O-])CC1`, the “hERG current change (%, negative = inhibition) at 10uM” value is listed as -11.2%.

With `CN(C)CCCNC(=O)c1cc(C(=O)c2cccc(Cl)c2Cl)c[nH]1`, the “hERG current change (%, negative = inhibition) at 10uM” value is listed as -51%.

`Cc1nc(C(C)NC(=O)c2cc(COc3ccc(F)c(F)c3)on2)cs1` (centres unmarked): the “hERG current change (%, negative = inhibition) at 10uM” value is -11.2%.

As for `O=[N+]([O-])/C(C(Cl)=C(Cl)Cl)=C(/NC1CC1)Sc1ccccc1`, the “hERG current change (%, negative = inhibition) at 10uM” value is reported as 7.59%.

For the compound `O=S1(=O)C=CC(Nc2cccc(Cl)c2)C1` (centres unmarked), the “hERG current change (%, negative = inhibition) at 10uM” value is listed as 16.7%.

As for `N=c1c(C(=O)NCc2ccc3c(c2)OCO3)cc2c(=O)n3ccccc3nc2n1Cc1cccnc1`, the “hERG current change (%, negative = inhibition) at 10uM” value is recorded as -80.4%.

In the case of `O=C(/C=C/Nc1ccc(S(=O)(=O)Nc2ncccn2)cc1)c1cccs1`, the “hERG current change (%, negative = inhibition) at 10uM” value is listed as 4.26%.

In the case of `CS(=O)(=O)N1CCN(c2ccccc2NC(=O)Cc2ccc(Cl)cc2)CC1`, the “hERG current change (%, negative = inhibition) at 10uM” value was -38.4%.

As to `COc1ccc(/C=C2\SC(=O)N(CCNC(=O)Cc3coc4cc(C)ccc34)C2=O)cc1OC`, the “hERG current change (%, negative = inhibition) at 10uM” value is 4.76%.

For `COc1ccc(C(=O)N2CCCC2=O)cc1`, the “hERG current change (%, negative = inhibition) at 10uM” value is on record as 17%.

In the case of `CN1CCc2c(c3ccccc3n2Cc2ccccc2)C1.Cl`, the “hERG current change (%, negative = inhibition) at 10uM” value was -71.2%.

For the compound `COCCNC(=O)C1CCN(S(=O)(=O)c2c(C)noc2/C=C/c2cccs2)CC1`, the “hERG current change (%, negative = inhibition) at 10uM” value was -34.7%.

`CC(C)NC(=O)C1CCN(C2CCN(C(=O)c3scc4c3CCCC4)CC2)CC1`: the “hERG current change (%, negative = inhibition) at 10uM” value is on record as -1.4%.

Consider `CCOc1ccc(N2C(=O)CC(NCCc3ccncc3)C2=O)cc1` (centres unmarked), for which the “hERG current change (%, negative = inhibition) at 10uM” value worked out at -5.67%.

Regarding `Cc1cc(C)nc(/N=C(\N)Nc2ccc(OCCC(C)C)cc2)n1`, the “hERG current change (%, negative = inhibition) at 10uM” value is -71.8%.

On to `COc1cc(Cl)c(C)cc1NC(=O)CSc1ccccc1`, for which the “hERG current change (%, negative = inhibition) at 10uM” value is on record as 5.58%.

Regarding `CCOc1ccc2oc(=O)cc(CN3CCN(Cc4ccccc4)CC3)c2c1`, the “hERG current change (%, negative = inhibition) at 10uM” value is on record as -56.7%.

Take `O=C(NCC(c1ccco1)N1CCCC1)c1ccccc1Sc1ccc(C(F)(F)F)cc1[N+](=O)[O-]` (centres unmarked): the “hERG current change (%, negative = inhibition) at 10uM” value is -55.4%.

As for `FC(F)(F)c1cccc(CN2CCCCCC2)c1`, the “hERG current change (%, negative = inhibition) at 10uM” value is given as 2.33%.

Take `COc1ccc(C(=O)N(Cc2nc(-c3ccc(C)cc3)no2)C(C)C)cc1OC`: the “hERG current change (%, negative = inhibition) at 10uM” value is on record as -31.4%.

Regarding `COc1ccccc1N1CCN(C(=O)c2c(-c3ccccc3Cl)noc2C)CC1`, the “hERG current change (%, negative = inhibition) at 10uM” value is recorded as -51.2%.

Consider `O=C1CCC(C(=O)N2CCN(c3ccccc3Cl)CC2)CN1CC1CCCCC1` (centres unmarked), for which the “hERG current change (%, negative = inhibition) at 10uM” value was -72.2%.

For `Cc1cccc(CCNS(=O)(=O)c2cc3c(cc2C)NC(=O)CO3)c1`, the “hERG current change (%, negative = inhibition) at 10uM” value was found to be -34.4%.

Take `COCCn1nnnc1C(c1ccc(OC)cc1)N1CCN(C(=O)c2ccco2)CC1.Cl` (centres unmarked): the “hERG current change (%, negative = inhibition) at 10uM” value is -4.77%.

With `Cn1c(=O)c2c(ncn2CC(=O)N2CCN(c3ccccc3)CC2)n(C)c1=O`, the “hERG current change (%, negative = inhibition) at 10uM” value is on record as 0.318%.

Take `CCOc1ccc(S(=O)(=O)NCCC(=O)NCc2ccco2)cc1`: the “hERG current change (%, negative = inhibition) at 10uM” value stood at -0.369%.

For `O=C(Nc1ccccc1)C(Cc1cccs1)c1nn[nH]n1` (centres unmarked), the “hERG current change (%, negative = inhibition) at 10uM” value is listed as -0.965%.

Consider `O=C(NCCCN1CCCC1)Nc1ccc(F)cc1`, for which the “hERG current change (%, negative = inhibition) at 10uM” value is recorded as 4.71%.

On to `COc1c(C)cccc1C(=O)NCc1ccc2c(c1)OCO2`, for which the “hERG current change (%, negative = inhibition) at 10uM” value is reported as -2.64%.

As for `Cc1ccnc(NC(=O)c2ccc(Cl)c(S(=O)(=O)N3CCCC3)c2)c1`, the “hERG current change (%, negative = inhibition) at 10uM” value is -15.7%.

On to `N=C1C(c2nc(-c3ccc(Cl)cc3)cs2)=C(O)CN1NC(=O)c1ccc(O)cc1`, for which the “hERG current change (%, negative = inhibition) at 10uM” value is 4.02%.

Consider `Cn1c(=O)c2c(nc(CN3CCN(Cc4ccccc4)CC3)n2CCN2CCOCC2)n(C)c1=O`, for which the “hERG current change (%, negative = inhibition) at 10uM” value amounted to -17.6%.

For the compound `CCN(CC)CCNc1nc(-c2ccco2)c2c(c1C#N)CC(C)(C)OC2`, the “hERG current change (%, negative = inhibition) at 10uM” value is -62.6%.
